# Experimental data from PubChem BioAssay (NCATS).
# Where “and” joins values, the source holds several entries; their conditions need not be identical. Equal values may be shown once. Inconclusive results are not listed. Calls of active or inactive are those of the source. Unless noted, how the calls were made is not given here.
# Assays:
# [1] = qHTS Assay for Identifying Gametocytocidal Compounds (AID 743244; active means well fitted curve in the direction sought with a large enough effect; an effect the other way counts as inactive or inconclusive; further: potency means the concentration at half of the fitted maximal effect;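 on max response: on the % scale 0 is the no-effect control and ±100 the full control effect; actives lower the fluorescent signal which means gametocytes are killed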); conditions: P. falciparum 3D7 stage III-V gametocytes, alamarBlue, 72 h; max response: stronger effect = lower value
# Method in brief: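 In this qHTS viability screen, late-stage 3D7 gametocytes are incubated with compound for 72 h, then with alamarBlue for 24 h; reduced resorufin fluorescence marks killing.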
# [2] = qHTS profiling for inhibitors of Plasmodium falciparum (DD2) proliferation (AID 743323); conditions: lower = more inhibition; at 28.7 µM (top of the series) unless noted
# Method in brief: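 P. falciparum Dd2-infected erythrocytes (0.3% parasitemia, 2.5% hematocrit) exposed 72 h at 37 C, 5% CO2. Lysis with SYBR Green, overnight at room temperature, fluorescence 485/535 nm; normalized to 0.29 uM artemisinin and DMSO.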
# [3] = qHTS profiling for inhibitors of Plasmodium falciparum (HB3) proliferation (AID 743324; active means well fitted curve in the direction sought with a large enough effect; an effect the other way counts as inactive or inconclusive;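 further: 100% = DMSO vehicle wells and 0% = artemisinin-treated control wells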); conditions: Plasmodium falciparum HB3 blood-stage proliferation; at 28.7 µM (top of the series) unless noted
# Method in brief: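 SYBR Green fluorescence (485 ex/535 em) of lysed cultures, incubated overnight at room temperature in the dark, quantifies parasite DNA. Infected erythrocytes at 0.3% parasitemia and 2.5% hematocrit were exposed 72 h; values normalized to DMSO and 0.29 uM artemisinin controls.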
# [4] = qHTS profiling of the MIPE4 collection as inhibitors of Plasmodium falciparum (3D7) proliferation (AID 743344);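 further: scaled between DMSO vehicle wells and 0.29 µM artemisinin as full inhibition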; conditions: P. falciparum 3D7 in erythrocytes, SYBR Green DNA fluorescence, 72 h; at 28.5 µM (top of the series) unless noted
# Method in brief: (§1)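 Parasite DNA was quantified by SYBR Green I fluorescence (ex 485, em 535 nm) after overnight lysis in saponin/Triton buffer at room temperature. Cultures at 0.3% parasitemia and 2.5% hematocrit were first exposed to compound for 72 h at 37 C; signals were normalised to artemisinin (0.29 uM) and vehicle wells.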
# [5] = qHTS profiling of the MIPE4 collection as inhibitors of Plasmodium falciparum (DD2) proliferation (AID 743345); conditions: P. falciparum Dd2 in erythrocytes, SYBR Green DNA, 72 h; at 28.5 µM (top of the series) unless noted
# Method in brief: as §1
# [6] = qHTS profiling of the MIPE4 collection as inhibitors of Plasmodium falciparum (DD2) proliferation (Rep 2) (AID 743346); conditions: P. falciparum Dd2 in erythrocytes, SYBR Green DNA, 72 h; at 28.5 µM (top of the series) unless noted
# Method in brief: as §1
# [7] = qHTS profiling of the MIPE4 collection as inhibitors of Plasmodium falciparum (HB3) proliferation (AID 743347);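 further: plate controls were DMSO vehicle wells for no effect and artemisinin wells for full effect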; conditions: P. falciparum HB3 in erythrocytes, SYBR Green DNA, 72 h; at 28.5 µM (top of the series) unless noted
# Method in brief: as §1
# [8] = Cell Proliferation Assay Versus the ED40515 IL2 Dependent ATL cell lines (AID 1053195; calls by dose curve); conditions: ED40515 IL2-dependent ATL cells
# Method in brief: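 CellTiter-Glo luminescence (15 min, RT) measured viability after 48 hours at 37C; cells were ED40515 +IL2, 1000/well, in phenol red-free RPMI with 5% FBS. Controls: DMSO and 9.2 uM bortezomib.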
# [9] = qHTS profiling for inhibitors of Plasmodium falciparum (3D7) proliferation (AID 743322);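 further: infected erythrocytes exposed to compound for 72 h before lysis; 100% = DMSO vehicle wells and 0% = 0.29 µM artemisinin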; conditions: P. falciparum 3D7 proliferation; at 28.7 µM (top of the series) unless noted
# Method in brief: as §1
# [10] = qHTS for Activators of Parkin Expression: LOPAC Validation Assay (NLuc Reporter) (AID 720572; active means well fitted curve in the direction sought with a large enough effect; an effect the other way counts as inactive or inconclusive;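 further: 0% = DMSO and 100% = positive control compound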)
# Method in brief: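 Cells harboring the Parkin-promoter coincidence reporter were treated for 24 h at seven concentrations. NLuc output was measured sequentially after the FLuc channel and scaled between DMSO and positive control values.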
# [11] = qHTS for Activators of Parkin Expression: LOPAC Validation Assay (FLuc Reporter) (AID 720573; active means well fitted curve in the direction sought with a large enough effect; an effect the other way counts as inactive or inconclusive;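 further: 0% = DMSO and 100% = positive control compounds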)
# Method in brief: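 FLuc signal from Parkin-promoter coincidence reporter neuronal cells, normalized to DMSO and positive control (100%). Cells (1,500/well) pre-incubated 24 h, then exposed to LOPAC compounds in 7-point dose response for 24 h at 37 C, 5% CO2.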
# [12] = qHTS assay for small molecule agonists of the antioxidant response element (ARE) signaling pathway measured by Nrf2-dependant transcriptional activity (AID 720636; active means well fitted curve in the direction sought with a large enough effect in the repeat runs; an effect the other way counts as inactive or inconclusive;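 further: HepG2 cells with an ARE-driven luciferase reporter; % of control where 0% means no effect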)
# Method in brief: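 First, ARE-luc HepG2 cells attached for 6 hr at 37 C in 1% dialyzed FBS medium. Next, compound or DMSO was added and incubated 16 hr. Finally, ONE-Glo reagent was added and luminescence measured after 30 min.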
# [13] = qHTS assay for small molecule agonists of the antioxidant response element (ARE) signaling pathway measured by Nrf2-dependant transcriptional activity - cell viability counter screen (AID 720653; active means well fitted curve in the direction sought with a large enough effect in the repeat runs; an effect the other way counts as inactive or inconclusive; further: on the % scale 0 is the no-effect control and ±100 the full control effect); conditions: ARE-bla HepG2 viability, CellTiter-Glo ATP luminescence, 16 h; stronger effect = lower value
# Method in brief: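 ARE-bla HepG2 cells (2,000/well) rested 5 hrs at 37C/5% CO2, then exposed to compounds in DMSO for 16 hrs. Viability was read in the same wells as intracellular ATP by luminescence, 30 min at room temperature after reagent addition.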
# [14] = biological target: T1, Hexokinase-4 (Homo sapiens) + Glucokinase regulatory protein (Homo sapiens) (UniProt P35557+Q14397); test: qHTS assay for inhibitors of recombinant human GCK-GKRP interaction: Diaphorase-coupled assay (AID 743205; active means well fitted curve in the direction sought with a large enough effect; an effect the other way counts as inactive or inconclusive)
# T1 sequence (P35557 whole entry, looked up): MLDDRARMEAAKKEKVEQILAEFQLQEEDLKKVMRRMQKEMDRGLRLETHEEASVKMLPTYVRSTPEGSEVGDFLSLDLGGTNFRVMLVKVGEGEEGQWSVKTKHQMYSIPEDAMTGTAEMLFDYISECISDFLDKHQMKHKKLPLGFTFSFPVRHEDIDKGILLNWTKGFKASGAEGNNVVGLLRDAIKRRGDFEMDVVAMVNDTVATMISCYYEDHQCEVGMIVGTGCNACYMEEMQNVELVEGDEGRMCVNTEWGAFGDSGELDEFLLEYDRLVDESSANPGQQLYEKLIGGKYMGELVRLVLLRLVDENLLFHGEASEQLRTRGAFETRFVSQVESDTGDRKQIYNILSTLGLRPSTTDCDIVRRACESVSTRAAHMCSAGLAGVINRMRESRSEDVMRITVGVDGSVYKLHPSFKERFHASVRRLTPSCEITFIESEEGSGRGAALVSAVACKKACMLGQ
# T1 sequence (Q14397 whole entry, looked up): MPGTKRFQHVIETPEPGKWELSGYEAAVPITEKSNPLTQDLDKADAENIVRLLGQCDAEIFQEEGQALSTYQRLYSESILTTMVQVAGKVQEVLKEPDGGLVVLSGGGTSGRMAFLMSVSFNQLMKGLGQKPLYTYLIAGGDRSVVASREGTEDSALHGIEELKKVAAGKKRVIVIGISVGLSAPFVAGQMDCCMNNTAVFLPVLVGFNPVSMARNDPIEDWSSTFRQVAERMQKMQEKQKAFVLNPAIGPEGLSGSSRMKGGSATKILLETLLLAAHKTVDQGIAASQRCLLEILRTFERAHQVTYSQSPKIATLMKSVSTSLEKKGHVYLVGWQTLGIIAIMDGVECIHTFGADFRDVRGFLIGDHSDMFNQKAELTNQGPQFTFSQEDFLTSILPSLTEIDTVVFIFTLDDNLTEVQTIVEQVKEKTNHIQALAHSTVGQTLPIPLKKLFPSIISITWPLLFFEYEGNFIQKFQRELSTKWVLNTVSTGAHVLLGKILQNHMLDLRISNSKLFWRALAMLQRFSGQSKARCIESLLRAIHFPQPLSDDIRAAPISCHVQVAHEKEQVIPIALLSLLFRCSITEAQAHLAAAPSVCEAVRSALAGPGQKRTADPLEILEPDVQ
# Method in brief: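 A kinetic fluorescence read (Ex 525/Em 590 nm, every minute for 30 minutes) tracked resorufin from a G6PDH-diaphorase coupled GCK reaction. It contained 10 nM GST-GCK, 10 nM FLAG-GKRP, 5 mM glucose, 0.4 mM ATP in Hepes pH 7.6. Normalized to with/without-enzyme DMSO controls.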
# [15] = biological target: T1, Hexokinase-4 (Homo sapiens) + Glucokinase regulatory protein (Homo sapiens); test: qHTS assay for inhibitors of recombinant human GCK-GKRP interaction: ADP-Glo assay (AID 743206; active means well fitted curve in the direction sought with a large enough effect; an effect the other way counts as inactive or inconclusive;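 further: plate controls were DMSO plus enzyme for no effect and no enzyme for full effect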)
# Method in brief: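 Pin-transferred compounds meet a 15 nM GST-GCK/15 nM FLAG-GKRP/2 uM S6P mix (dispense concentrations). ATP is then added to 0.4 mM final with 5 mM glucose, and the reaction runs 60 min at room temperature. ADP is quantified luminescently.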
# [16] = biological target: T1, Hexokinase-4 (Homo sapiens) + Glucokinase regulatory protein (Homo sapiens); test: qHTS assay for inhibitors of recombinant human GCK-GKRP interaction: HTRF assay (AID 743207; active means well fitted curve in the direction sought with a large enough effect; an effect the other way counts as inactive or inconclusive;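 further: 0% = DMSO with GCK present and -100% = DMSO wells lacking GCK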)
# Method in brief: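 After 60 min equilibration at room temperature with anti-FLAG XL665 and anti-GST antibodies, FRET ratio (665/615 nm, excitation 320 nm) was read. Proteins: GST-GCK and FLAG-GKRP, each 5 nM, plus 2 uM S6P, pH 7.1 buffer; GCK-free wells define minimum signal.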
# [17] = qHTS assay for cell viability of HEK293 cells (AID 743288; active means well fitted curve in the direction sought with a large enough effect; an effect the other way counts as inactive or inconclusive; further: on the % scale 0 is the no-effect control and ±100 the full control effect; nearly all actives have a fitted effect of over 50% in size); conditions: ATP luminescence (CellTiter-Glo), 18 h; max response: stronger effect = lower value
# Method in brief: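 Readout is luciferase-coupled ATP content (CellTiter-Glo luminescence, 30 min room temperature) as a measure of metabolically competent cells. Parental HEK293 cells were plated 5 h or more before compound addition, then treated 18 h at 37 C.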
# [18] = qHTS assay for cell viability of the p53RE-bla HCT-116 cell line (AID 743292; active means well fitted curve in the direction sought with a large enough effect; an effect the other way counts as inactive or inconclusive; further: on the % scale 0 is the no-effect control and ±100 the full control effect; nearly all actives have a fitted effect of over 55% in size)
# Method in brief: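 Quantitative high-throughput format: compounds in DMSO were pinned onto p53RE-bla HCT-116 cells (4,000/well) and incubated 16 h at 37 C. Total intracellular ATP, read by CellTiter-Glo luminescence, reflects viable cell number.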
compound,measurement,setting,value
S=C(NCc1ccc2c(c1)OCO2)N1CCN(c2ncnc3c2oc2ccccc23)CC1,max response,[1],-9.54% (inactive)
same,"activity, percent of control",[2],87.1%
same,"remaining proliferation (% of control), lower = more inhibition",[3],28.7%
same,"parasite growth, % of DMSO control",[4],20.8% [at 57.5 µM]
same,"parasite growth remaining, % of DMSO control (lower = more inhibition)",[5],66.7% [at 57.5 µM]
same,"parasite growth, % of control (lower = inhibition)",[6],63.5% [at 57.5 µM]
same,"growth, % of control",[7],30.4% [at 57.5 µM]
same,Potency,[8],0.0662 µM (active)
Cc1c(CN2CCN(C(=O)C(C)C)CC2)sc2c(N3CCOCC3)nc(-c3cnc(N)nc3)nc12,remaining parasite growth % (stronger effect = lower value),[9],12.2%
same,"activity, percent of control",[2],23.2%
same,"remaining proliferation (% of control), lower = more inhibition",[3],8.2%
same,"parasite growth remaining, % of DMSO control (lower = more inhibition)",[5],25.7%
same,"parasite growth, % of control (lower = inhibition)",[6],14.5%
same,"growth, % of control",[7],4.71%
same,Potency,[8],1.66 µM (active)
O=C1CCC(N2C(=O)c3ccccc3C2=O)C(=O)N1 (stereo not drawn),Potency,[10],inactive
same,outcome,[11],inactive
same,outcome,[12],inactive
same,max response,[13],1.28% (inactive)
same,outcome,[14],inactive
same,outcome,[15],inactive
same,outcome,[16],inactive
same,max response,[1],18.1% (inactive) and 27% (inactive)
same,max response,[17],-7.06% (inactive)
same,Potency,[18],inactive
same,"parasite growth remaining, % of DMSO control (lower = more inhibition)",[5],88.8%
same,"parasite growth, % of control (lower = inhibition)",[6],142%
same,"growth, % of control",[7],114%
CCCc1nn(C)c2c(=O)[nH]c(-c3cc(S(=O)(=O)N4CCN(C)CC4)ccc3OCC)nc12,max response,[1],18.4% (inactive)
same,"activity, percent of control",[2],102%
same,"remaining proliferation (% of control), lower = more inhibition",[3],61.6%
same,"parasite growth, % of DMSO control",[4],21.3%
same,"parasite growth remaining, % of DMSO control (lower = more inhibition)",[5],17.2%
same,"parasite growth, % of control (lower = inhibition)",[6],51.4%
same,"growth, % of control",[7],24.6%
same,Potency,[8],37.2 µM (active)
O=C(Nc1ccc(F)c(C(F)(F)F)c1)Nc1nnc(-c2ccncc2)s1,max response,[1],6.18% (inactive)
same,remaining parasite growth % (stronger effect = lower value),[9],94.5%
same,"activity, percent of control",[2],90%
same,"remaining proliferation (% of control), lower = more inhibition",[3],67.6%
same,"parasite growth, % of DMSO control",[4],19.3%
same,"parasite growth, % of control (lower = inhibition)",[6],25.2%
same,"growth, % of control",[7],4.4%
same,Potency,[8],0.935 µM (active)
Cc1ccc(-n2nc(C(C)(C)C)cc2NC(=O)Nc2ccc(OCCN3CCOCC3)c3ccccc23)cc1,Potency,[1],12.6 µM (active)
same,remaining parasite growth % (stronger effect = lower value),[9],24.3%
same,"activity, percent of control",[2],14.4%
same,"remaining proliferation (% of control), lower = more inhibition",[3],5.8%
same,"parasite growth remaining, % of DMSO control (lower = more inhibition)",[5],84.5%
same,"parasite growth, % of control (lower = inhibition)",[6],31.6%
same,"growth, % of control",[7],72.4%
same,Potency,[8],26.4 µM (active)
O=C(O)c1ccc(-c2c[nH]c3ccc(-c4ccccc4)cc23)cc1C1CCCC1,max response,[1],15.6% (inactive)
same,remaining parasite growth % (stronger effect = lower value),[9],-0.426%
same,"activity, percent of control",[2],0.0014%
same,"remaining proliferation (% of control), lower = more inhibition",[3],-0.0688%
same,Potency,[8],5.26 µM (active)
CCCS(=O)(=O)Nc1ccc(F)c(C(=O)c2c[nH]c3ncc(-c4ccc(Cl)cc4)cc23)c1F,max response,[1],14.6% (inactive)
same,remaining parasite growth % (stronger effect = lower value),[9],17.1%
same,"activity, percent of control",[2],22.9%
same,"remaining proliferation (% of control), lower = more inhibition",[3],22.8%
same,"parasite growth, % of DMSO control",[4],17.9%
same,"parasite growth remaining, % of DMSO control (lower = more inhibition)",[5],24%
same,"parasite growth, % of control (lower = inhibition)",[6],52.1%
same,"growth, % of control",[7],15.2%
same,Potency,[8],20.9 µM (active)
CC(C)C[C@H](NC(=O)[C@@H](O)[C@H](N)Cc1ccccc1)C(=O)O,Potency,[10],inactive
same,outcome,[11],inactive
same,outcome,[14],inactive
same,outcome,[15],inactive
same,outcome,[16],inactive
same,max response,[1],-20.9% (inactive) and 9.59% (inactive)
same,remaining parasite growth % (stronger effect = lower value),[9],2.82%
same,"activity, percent of control",[2],6.99%
same,"remaining proliferation (% of control), lower = more inhibition",[3],5.96%
same,"parasite growth, % of DMSO control",[4],7.87%
same,"parasite growth, % of control (lower = inhibition)",[6],16%
same,"growth, % of control",[7],6.17%
